# Data reported in the supplement of paper PMC6555819.
# What was measured:
# Assay in all cases: PBM binding z-score (relative to random genomic background probes); higher = stronger binding; sequences stand for … in GC…GCGATTGACAGCGTAGAATGAAGG
# [1] = test system: FXR:RXRa (NR concentration 270 nM, RXRa partner concentration 90 nM)
# In short: (§1)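 On custom Agilent 4×180K arrays, double-stranded probes with 34-nt variable regions carried direct-repeat seeds, single-nucleotide variants, half-site ablations or random human genomic background. Ligand-free nuclear receptor dimers were applied for 1 h, and binding was read with antibodies against each partner (one per run). Binding z-scores come from regression-normalized fluorescence, with the random background probes as reference.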
# [2] = test system: LXRa:RXRa (NR concentration 270 nM, RXRa partner concentration 90 nM)
# In short: as §1
# [3] = test system: LXRa homodimer (NR concentration 270 nM)
# In short: as §1
# [4] = test system: LXRb:RXRa (NR concentration 270 nM, RXRa partner concentration 90 nM)
# In short: as §1
# [5] = test system: LXRb homodimer (NR concentration 270 nM)
# In short: as §1
# [6] = test system: PPARa:RXRa (NR concentration 270 nM, RXRa partner concentration 90 nM)
# In short: as §1
# [7] = test system: PPARg:RXRa (NR concentration 180 nM, RXRa partner concentration 90 nM)
# In short: as §1
# [8] = test system: PPARg:RXRa 270nM:90nM, anti-RXR (NR concentration 270 nM, RXRa partner concentration 90 nM)
# In short: as §1
# [9] = test system: PPARg:RXRa 30nM:10nM, anti-RXR (NR concentration 30 nM, RXRa partner concentration 10 nM)
# In short: as §1
# [10] = test system: PPARg:RXRa 90nM:30nM, anti-RXR (NR concentration 90 nM, RXRa partner concentration 30 nM)
# In short: as §1
Sequence,PBM binding z-score [1],PBM binding z-score [2],PBM binding z-score [3],PBM binding z-score [4],PBM binding z-score [5],PBM binding z-score [6],PBM binding z-score [7],PBM binding z-score [8],PBM binding z-score [9],PBM binding z-score [10]
CCAACTGGGCCAAAGGTCATTGATTCCAATGCTC,4.93,4.78,3.93,4.85,0.383,6.66,12.4,10.4,10.8,11.4
TCTTGTAGATCAAAGGTTACGAAAGCCGAAGCCT,2.01,2.2,0.222,2.27,-0.174,4.71,8.72,8.23,7.86,8.98
ATCGAAAGGTCGACGGTGAGTATACCCACCCGAA,4.38,3.44,0.131,2.47,0.548,4.12,2.45,3.09,1.17,2.63
ATCTCTAGGTAAAGATAGTTGAGTGAATGCAAAT,0.323,0.358,-0.0172,0.23,0.435,0.437,0.538,0.246,0.222,0.29
AGTCAAAGTTCATCTAGGTGACGTAAGATATGCT,6.84,5.85,5.06,3.69,1.52,4.98,7.01,6.36,3.53,5.48
TGAAGGAGGTTATAAGATCAGGGAACGTTGCAAA,0.559,0.855,-0.0635,0.774,-0.481,2.16,0.845,1.42,0.992,1.16
CGTCCAAGGTCAATGCTAAGTCAGTGAAAGCATT,6.87,4.59,0.722,3.58,0.637,4.73,3.59,4.12,0.983,2.55
CCTACTGGGCCAAAAAGGACATTGATGCCGATAA,-0.363,-0.495,-0.28,-0.539,-0.727,-0.00322,1.04,1.6,0.0632,1.17
GCTTGTAGAACAAGGTTAAGAAAGACTAAGCTAA,-0.242,0.558,-0.426,0.502,-0.664,1.6,0.852,1.67,0.36,1.11
CAAACTAGTTCACAGAGGTCAAAGTCCGTGCGTA,5.85,6.23,7.12,5.68,2.36,5.3,3.87,5.02,2.33,4.18
CGAACGAGGGCATGAGTTGCTAGCAAATGCCGAT,0.106,0.132,-0.624,0.0886,-1.12,1.35,1.1,1.52,0.000453,0.931
ATCTCTAGGTAAAGTGCAGTGAAAGATCGATAGA,0.236,0.336,-0.00202,-0.0786,0.221,0.525,0.843,2.05,0.6,1.67
CCTCGGAAGACAACAGGAGGTCAGAGCTGCCAGA,0.802,1.66,1.65,1.31,-0.201,1.62,0.36,0.247,-0.599,-0.387
TAGCCTAGGTCTTGGGCCAGTATACCACGCGAAC,-0.302,-0.359,-0.58,-0.334,-0.384,-0.242,0.0651,-0.286,-0.619,-0.51
TGGCAAAGTTCAAAGGTAACGTAAGTATCCACAC,7.23,6.17,4.18,4.49,1.25,5.55,6.74,7.1,4.38,6.02
ATCTCTAGGTAACCAACTTCAGTGAATGCCGAAC,0.38,0.07,0.43,0.199,1.07,0.378,0.531,0.519,0.321,0.666
GCTCGGAGGACAAGGTCAGTGCTTTGTCCGTAGA,1.54,1.23,-0.17,1.09,-0.53,1.94,0.00556,1.33,-0.784,0.326
CTCGGAAGGTCGGTTGAGGTGAGTATACGGATAA,2.43,0.338,-0.673,0.113,-0.399,1.01,-0.0465,-0.0669,-0.473,-0.159
GCTGCTAAGTCAGGTTGGTCAGCTAACGGGTACG,-0.434,-0.657,-0.43,-0.836,-0.829,-0.794,-0.46,-0.678,-0.924,-0.942
CAGACTAGGTCACGAAAGGTCAAAGTCGAATGAC,7.54,8.31,7.86,7.34,2.45,6.6,9.66,7.89,5.88,7.73
TAGCCTAGGTCATGCGGGCCAGTATTGTGTCGGC,3.83,2.94,0.0608,1.71,-0.269,3.48,1.84,2.13,0.0531,1.17
ACGGACAGGTGATGAAGGTAACTCAGGCTATCAT,0.169,-0.084,-0.0768,0.109,-0.152,0.276,0.712,0.0307,0.33,0.172
TCGAGTAGGTTAGGGGCACTCAGAATGGCGTCGA,0.134,-0.0493,-0.34,0.556,-0.72,0.994,0.844,1.91,0.959,1.64
